Assay results: PubChem BioAssay AID1159580 (chemical genetic matrix, 2015)
“And” between values parts separate entries of the source, which are not always exact repeats. Equal entries are not always repeated. The campaign covered roughly 5,500 compounds. About 2,000 (36%) were called active. Another 18% or so got no clear call; they are omitted. This is one part of the list. Values without a mark were called inactive. Cut-off read from the data, not from the text of the source: active = normalized growth mostly below about 0.91 (no sharp cut-off); inconclusive = no clear call, values can overlap the other calls; inactive = mostly above about 0.92.

Assay: chemical genetic growth profiling, strain panel (AID 1159580);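 note: tested at 20 µM; growth read once vehicle control cultures reached saturation at 30 °C; 1 = growth at the plate median or of vehicle wells; lower values mean less growth of the strain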
Settings: S. cerevisiae deletion strains, growth OD

COc1ccc(CCN2CCC(Nc3nc4ccccc4n3Cc3ccc(F)cc3)CC2)cc1
normalized growth (locus YAL021C, strain ccr4, active compounds read low): 0.721 (active) | normalized growth (locus YAL026C, strain drs2, active compounds read low): 0.783 (active) | normalized growth (locus YAL030W, strain snc1, active compounds read low): 0.988 | normalized growth (locus YBL061C, strain skt5, active compounds read low): 0.969 | normalized growth (locus YBR009C, strain hhf1, active compounds read low): 0.936 | normalized growth (locus YBR021W, strain FUR4, active compounds read low): 0.821 (active) | normalized growth (locus YBR023C, strain chs3, active compounds read low): 0.959 | normalized growth (locus YBR171W, strain sec66, active compounds read low): 0.992 | normalized growth (locus YBR229C, strain ROT2, active compounds read low): 0.972 | normalized growth (locus YBR231C, strain swc5, active compounds read low): 0.981 | normalized growth (locus YBR279W, strain paf1, active compounds read low): 0.954 | normalized growth (locus YCL011C, strain gbp2, active compounds read low): 0.935 | normalized growth (locus YCL016C, strain dcc1, active compounds read low): 0.919 | normalized growth (locus YCL029C, strain bik1, active compounds read low): 0.983 | normalized growth (locus YCL061C, strain MRC1, active compounds read low): 0.96 | normalized growth (locus YCL069W, strain vba3, active compounds read low): 0.953 | normalized growth (locus YCR088W, strain abp1, active compounds read low): 0.924 | normalized growth (locus YDL005C, strain med2, active compounds read low): 0.967 | normalized growth (locus YDL035C, strain GPR1, active compounds read low): 0.972 | normalized growth (locus YDL040C, strain nat1, active compounds read low): 0.985 | normalized growth (locus YDL074C, strain BRE1, active compounds read low): 0.935 | normalized growth (locus YDL101C, strain DUN1, active compounds read low): 0.984 | normalized growth (locus YDL134C, strain PPH21, active compounds read low): 0.983 | normalized growth (locus YDL185W, strain tfp1, active compounds read low): 0.984 | normalized growth (locus YDL192W, strain arf1, active compounds read low): 0.986 | normalized growth (locus YDR001C, strain nth1, active compounds read low): 0.972 | normalized growth (locus YDR069C, strain doa4, active compounds read low): 0.874 (active) | normalized growth (locus YDR101C, strain arx1, active compounds read low): 0.992 | normalized growth (locus YDR137W, strain rgp1, active compounds read low): 1.18 [resistant] (active) | normalized growth (locus YDR150W, strain NUM1, active compounds read low): 1 | normalized growth (locus YDR159W, strain sac3, active compounds read low): 0.986 | normalized growth (locus YDR162C, strain NBP2, active compounds read low): 0.986 | normalized growth (locus YDR195W, strain ref2): 0.971 | normalized growth (locus YDR297W, strain sur2, active compounds read low): 0.999 | normalized growth (locus YDR318W, strain mcm21, active compounds read low): 0.984 | normalized growth (locus YDR334W, strain swr1, active compounds read low): 0.979 | normalized growth (locus YDR335W, strain msn5, active compounds read low): 0.959 | normalized growth (locus YDR388W, active compounds read low): 0.687 (active) | normalized growth (locus YDR392W, strain spt3, active compounds read low): 0.742 | normalized growth (locus YDR502C, strain sam2, active compounds read low): 0.977 | normalized growth (locus YEL003W, strain gim4, active compounds read low): 0.96 | normalized growth (locus YEL037C, strain rad23, active compounds read low): 0.867 (active) | normalized growth (locus YEL061C, strain CIN8 (second series), active compounds read low): 0.981 | normalized growth (locus YEL061C, strain CIN8, active compounds read low): 0.993 | normalized growth (locus YER015W, strain faa2, active compounds read low): 0.93 | normalized growth (locus YER016W, strain bim1, active compounds read low): 0.911 (active) | normalized growth (locus YER110C, active compounds read low): 0.992 | normalized growth (locus YER111C, strain swi4, active compounds read low): 0.962 | normalized growth (locus YER155C, strain BEM2 (second series), active compounds read low): 0.822 (active) | normalized growth (locus YER155C, strain BEM2, active compounds read low): 0.991 | normalized growth (locus YER167W, strain BCK2, active compounds read low): 0.973 | normalized growth (locus YFR010W, strain ubp6, active compounds read low): 0.838 (active) | normalized growth (locus YGL078C, strain dbp3, active compounds read low): 0.985 | normalized growth (locus YGL086W, strain mad1, active compounds read low): 1.02 | normalized growth (locus YGL167C, strain pmr1, active compounds read low): 1 | normalized growth (locus YGL173C, strain kem1, active compounds read low): 0.982 | normalized growth (locus YGL227W, strain vid30, active compounds read low): 0.981 | normalized growth (locus YGL240W, strain doc1, active compounds read low): 0.978 | normalized growth (locus YGL248W, strain PDE1, active compounds read low): 0.985 | normalized growth (locus YGL253W, strain hxk2, active compounds read low): 0.904 (active) | normalized growth (locus YGR135W, strain pre9, active compounds read low): 0.877 (active) | normalized growth (locus YGR229C, strain SMI1, active compounds read low): 0.971 | normalized growth (locus YGR252W, strain gcn5, active compounds read low): 0.9 | normalized growth (locus YHR013C, strain ard1, active compounds read low): 0.857 | normalized growth (locus YHR027C, strain rpn1, active compounds read low): 0.954 | normalized growth (locus YHR030C, strain SLT2, active compounds read low): 0.997 and 0.996 | normalized growth (locus YHR079C, strain IRE1 (second series), active compounds read low): 0.984 | normalized growth (locus YHR079C, strain IRE1, active compounds read low): 0.972 | normalized growth (locus YHR094C, strain hxt1, active compounds read low): 0.986 | normalized growth (locus YHR129C, strain ARP1, active compounds read low): 0.988 | normalized growth (locus YHR142W, strain chs7, active compounds read low): 0.888 | normalized growth (locus YHR200W, strain rpn10, active compounds read low): 0.994 | normalized growth (locus YIL066C, strain RNR3, active compounds read low): 0.974 | normalized growth (locus YIL073C, strain SPO22, active compounds read low): 1.74 [resistant] (active) | normalized growth (locus YIL125W, strain kgd1, active compounds read low): 0.993 | normalized growth (locus YIR030C, strain dcg1, active compounds read low): 0.99 | normalized growth (locus YJL092W, strain hpr5, active compounds read low): 0.917 (active) | normalized growth (locus YJL095W, strain BCK1 (second series), active compounds read low): 0.991 | normalized growth (locus YJL095W, strain BCK1, active compounds read low): 0.923 and 0.988 | normalized growth (locus YJL115W, strain asf1, active compounds read low): 0.976 | normalized growth (locus YJL129C, strain trk1, active compounds read low): 0.972 | normalized growth (locus YJL134W, strain LCB3, active compounds read low): 0.998 | normalized growth (locus YJL154C, strain vps35, active compounds read low): 0.962 | normalized growth (locus YJL164C, strain tpk1, active compounds read low): 0.957 | normalized growth (locus YJL166W, strain qcr8, active compounds read low): 0.974 | normalized growth (locus YJL168C, strain set2, active compounds read low): 0.994 | normalized growth (locus YJL187C, strain SWE1 (second series), active compounds read low): 0.976 | normalized growth (locus YJL187C, strain SWE1, active compounds read low): 0.982 | normalized growth (locus YJR043C, strain POL32, active compounds read low): 0.998
